Source: PubChem BioAssay
A selection: hits, their analogues and other compounds. The true share with any hit is near 8.3%.
RORg inh: qHTS for inhibitors of ROR gamma transcriptional activity; Nuclear receptor ROR-gamma (Mus musculus), P51450; Drosophila S2 Gal4-RORgamma UAS-luciferase reporter, 20 h; Potency, µM (top dose mostly 53.6 µM), for the others: top-dose activity change, negative = inhibition, hits mostly inhibitors; actives 5.4% (n = 310,000); also: potency is read from the fitted curve at half-maximal effect; % is scaled to controls: 0 for no effect and ±100 for the full control effect; nearly all actives have a fitted effect of over 60% in size
Target sequence (P51450 whole entry, looked up, the tested form may be a part): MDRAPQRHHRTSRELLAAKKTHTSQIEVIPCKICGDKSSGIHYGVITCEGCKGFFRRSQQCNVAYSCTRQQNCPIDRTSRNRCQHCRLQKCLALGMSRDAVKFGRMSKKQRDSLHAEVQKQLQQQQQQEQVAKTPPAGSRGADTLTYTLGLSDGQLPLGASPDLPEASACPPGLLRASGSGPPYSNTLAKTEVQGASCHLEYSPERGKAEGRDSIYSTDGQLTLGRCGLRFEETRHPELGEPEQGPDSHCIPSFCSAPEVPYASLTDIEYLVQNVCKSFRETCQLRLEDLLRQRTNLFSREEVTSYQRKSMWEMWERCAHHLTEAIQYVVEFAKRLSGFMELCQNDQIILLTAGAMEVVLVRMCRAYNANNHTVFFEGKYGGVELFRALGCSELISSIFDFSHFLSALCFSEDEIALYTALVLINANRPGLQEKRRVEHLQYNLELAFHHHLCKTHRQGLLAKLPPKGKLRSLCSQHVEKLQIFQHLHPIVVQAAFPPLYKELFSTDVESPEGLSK
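Stably transfected Drosophila Schneider cells are the test system, with ROR gamma fused to Gal4 and luciferase under UAS control; luminescence is read after 20 hr of 700 uM copper sulfate induction at ambient temperature.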
SW480 rerep: A quantitative high throughput screen for small molecules that induce DNA re-replication in SW480 colon adenocarcinoma cells; SW480 DNA re-replication, Hoechst DNA content imaging, 48 h; AID 624297, 2012; Potency, µM (titrated, usually from 46.1 µM), for the others: at the top dose re-replication activation, hits mostly activators; actives 1.8% (n = 340,000); also: potency is read from the fitted curve at half-maximal effect; % of control where 0% means no effect; nearly all actives have a fitted effect of over 55% in size
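First, 250 cells per well were seeded. Next, compound or vehicle (23 nL) was pinned in, plates sat 48 hr at 37 C. Finally Hoechst was added for 40 min before fluorescence scanning.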
Chronic BCR inh: qHTS Assay to Find Inhibitors of Chronic Active B-Cell Receptor Signaling; ABC-DLBCL IkBa-CBG/CBR reporter, luminescence ratio, 4 h; Potency, µM (top dose mostly 46.1 µM), for the others: at the top dose activity change, negative = inhibition, most hits filed as inhibitors; actives 0.05% (n = 340,000); active = well fitted inhibition curve with a large enough effect in the signal ratio, with a control signal flat, not every such curve was filed as active; inconclusive = small, poorly fitted or top-dose-only effect, or effect the other way, or a change in a side signal; the % refers to the signal ratio;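 also: potency is read from the fitted curve at half-maximal effect; plate controls were basal doxycycline-induced cells for no effect and cells given 10 µM MG132 for full effect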
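Compounds up to 46 uM were incubated four hours with TMD8 cells whose green CBG68 luciferase is fused to IkappaBalpha; red CBR luminescence normalised the signal, and concentration-effect curves were fitted to fusion, red and ratio data.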
Gal4-VP16 FLuc: VP16 counterscreen qHTS for inhibitors of ROR gamma transcriptional activity; Drosophila S2 Gal4-VP16 UAS-luciferase, luminescence, 20 h; Potency, µM (doses to about 53.6 µM), for the others: top-dose activity, negative = inhibition, hits mostly inhibitors; actives 3.5% (n = 310,000); AID 2546, 2010;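 also: Gal4-VP16 expression switched on by copper sulfate through the metallothionein promoter; potency is read from the fitted curve at half-maximal effect; % is scaled to controls: 0 for no effect and ±100 for the full control effect; nearly all actives have a fitted effect of over 50% in size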
MCF10A rerep: A quantitative high throughput screen for small molecules that induce DNA re-replication in MCF 10a normal breast cells; MCF 10A DNA re-replication, Hoechst nuclear intensity, 48 h; Potency, µM (doses to about 46.1 µM), inactives show at the top dose activity, positive = re-replication, most hits filed as activators; actives 2.9% (n = 350,000); AID 624296, 2012; also: potency is read from the fitted curve at half-maximal effect; % of control where 0% means no effect; nearly all actives have a fitted effect of over 50% in size
Giardia killer: Small Molecules that selectively kill Giardia lamblia: qHTS. Giardia lamblia trophozoite viability. activity change, % at 7.66 µM, hits read low. actives 0.15% (n = 340,000). AID 540267, 2011; in the data active = activity change below about -80%; inconclusive = between about -30% and that limit;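 also: parasites exposed to compound for two days anaerobically before the ATP read; % is scaled to controls: 0 for no effect and ±100 for the full control effect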
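Media and compound were dispensed first, then trophozoites at 100 cells/well; plates sat 48 hrs at 37 deg C without oxygen before ATP luminescence reagent was added and read after 15-30 min at room temperature.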
* = called active by the depositor; ? = inconclusive; / = not tested or not shown; [ ] = dose if it differs, or a comment. Unless noted, calls follow the shape of the dose curve; as a rule, active = well fitted curve in the direction sought with a large enough effect; inconclusive = small, poorly fitted or top-dose-only effect, or another doubt; inactive = no such curve, though single readings can be large; an effect the other way counts as inactive or inconclusive.

SMILES	RORg inh	SW480 rerep	Chronic BCR inh	Gal4-VP16 FLuc	MCF10A rerep	Giardia killer
O=C(NC(=S)NC1CCCc2ccccc21)c1ccc(F)cc1 (centres undefined)	8.9µM*	7%	?	16µM*	?	5
CCC1=NN(C(=O)Cc2ccc([N+](=O)[O-])cc2)C(O)(c2ccncc2)C1 (centres undefined)	18µM*	-11%	0%	3%	-11%	-5
CCn1c(COc2ccccc2C)nnc1SCC(=O)O	-1%	-3%	4%	-10%	-2%	-27
COc1ccc(Br)cc1CN1CCN(C(=O)c2ccco2)CC1	5%	-1%	0%	6%	1%	-14
CCc1cccc(CC)c1NC(=S)NCCc1ccc(O)c(O)c1	13µM*	-4%	?	-14%	?	-4
Cc1ccc(NC(=S)NCc2ccc3[nH]c4c(c3c2)CCCC4)cc1	7.9µM*	?	?	2.8µM*	5%	?
O=C(NNC(=S)NCc1ccco1)c1ccc(Cl)s1	1.8µM*	0%	?	-12%	11%	1
O=C(Nc1ccccn1)c1cc2ccccc2o1	4µM*	1%	?	6.3µM*	1%	?
COc1ccc(-c2csc(N3C(=N)SCC3=O)n2)cc1	4µM*	2%	?	?	-1%	-18
CC1=CN2C(=N)/C(=C\c3cn(CCCOc4ccccc4)c4ccccc34)C(=O)N=C2S1	7.1µM*	/	-6%	5µM*	3.7µM*	-16
O=C(NC(=S)Nc1ccc(S(=O)(=O)N2CCCC2)cc1)C1CCC1	11µM*	-3%	-9%	-2%	-4%	-7
CCCCC#Cc1cncc(C(=O)NN)c1	7.9µM*	?	?	7.9µM*	7%	4
O=C(Nc1cccc(NC(=O)c2ccco2)n1)c1ccco1	?	-53%	-4%	-8%	0%	-3
O=C(/C=C/c1ccco1)NC(=S)Nc1ccc(O)c(-c2nc3ccccc3s2)c1	2µM*	?	-29%	2µM*	8.2µM*	-3
COC(=O)c1ccc2nc(NC(=O)C(C)C)sc2c1	?	1%	?	-27%	-11%	0
O=C(Cn1ccc(NC(=O)OCc2ccccc2)nc1=O)NCCCN1CCCC1=O	/	-6%	4%	/	9%	-10
CC(C)(C)c1ccccc1OCC(=O)Nc1ncn[nH]1	11µM*	-4%	-6%	?	6%	1
CC[C@H](C)[C@@H](NC(=O)O[C@H]1C(=O)c2cc(OC)ccc2O[C@@H]1c1ccc(OC)c(Br)c1)C(=O)OC	-7%	/	/	-5%	/	/
Cc1nn(CC(=O)Nc2ccc3c(c2)nc2n3CCN(C3CCCCC3)C2)c(=O)c2ccccc12	-1%	-5%	7%	-1%	-1%	9
COc1ccc(C2CCCN2C(=S)Nc2cccc(C)c2C)cc1OC (centres undefined)	?	-15%	-8%	?	0%	5
O=C(NCCCc1ccccc1)c1ccccc1O	?	?	3%	2%	15µM*	-6
FC(F)(F)Oc1ccc(NC(=S)Nc2ccccc2N2CCOCC2)cc1	7.9µM*	8%	1%	?	29%	6
CN(C)C(=O)N(CCCN1CCOCC1)Cc1cccc2ccccc12	20%	-12%	-18%	-3%	1%	-3
NC(=S)Nc1ccccc1Br	?	-12%	-3%	35µM*	-2%	-17
COCCn1c(=O)c(-c2ccc(OC)cc2)nc2cnc(N3CCNCC3)nc21	-18%	/	/	-16%	/	/
SMILES	RORg inh	SW480 rerep	Chronic BCR inh	Gal4-VP16 FLuc	MCF10A rerep	Giardia killer
COc1ccc(-c2nn(C)c(=O)c3ccccc23)cc1CNS(C)(=O)=O	?	-7%[9.22 µM]	18µM*	18%	-6%	-3
O=C(CSc1ccccc1C(=O)N1CCCCC1)NCC1CCCCC1	2.5µM*	-1%	-1%	9%	5%	28
CCN(CC)c1ccc(/C=N/N(c2ccccc2)c2ccccc2)c(O)c1	?	?	4%	?	?	-25
COc1cccc(NC(=O)N2CCC(NC(=O)C(Cc3ccccc3F)NC(C)=O)CC2)c1 (centres undefined)	1%	-3%	?	-6%	6%	-4
COc1ccc(/C(N)=N/OC(=O)c2cccc([N+](=O)[O-])c2C)cc1	-9%	0%	6%	5%[10 µM]	3%	-11
COc1cc2c(C#CCCCO)c(-c3ccsc3)oc(=O)c2cc1OC	/	?	2%	/	?	8
COC(=O)CSc1nnc(NC(=O)c2ccc3c(c2)OCO3)s1	6.3µM*	-3%	8%	?	1%	?
Cc1ccc2nc(-c3ccc(-c4ccccn4)s3)cn2c1	0.18µM*	0%	?	0.89µM*	7%	-29
C/C(=N\NC(=O)c1ccccc1)c1ccc(NC(=O)c2cccs2)cc1	-7%	1.5µM*	?	5%	17%	-4
Cc1ccc(NC(=O)c2cccnc2)cc1S(=O)(=O)N(C)C	38%	-1%	2%	-11%	?	-5
Cc1cc(C(=O)N/N=C/c2ccc(-c3cccc([N+](=O)[O-])c3)o2)n[nH]1	-19%	4%	1%	-10%	6%	3
CC1CCN(C(=O)CSc2nc3c(c(=O)n2C)SC(C)C3)CC1 (centres undefined)	4%	-8%	?	-2%	-7%	14
Cc1ccc(NC(=O)C2CC(=O)N(CCc3ccccc3)C2)c(C)c1 (centres undefined)	7%	8%	0%	4%[10 µM]	4%	-16
O=C(Nc1ccc2c(c1)OCCO2)c1ccc(Cl)c(Cl)c1	23%	-1%	?	-15%	10%	15
COCCNC(=S)N/N=C/c1ccc(-c2ccc([N+](=O)[O-])cc2)o1	4.5µM*	1%	?	10µM*	?	-2
COc1cc(CNC(C)c2ccccc2)cc(Br)c1OCc1ccc(F)cc1 (centres undefined)	17%[1.91 µM]	?	?	?	?	-3
CC(=O)c1c(C)[nH]c(C(=O)OCc2ccccc2)c1C	14%	?	?	-14%	14%	31
COCCN(C(=S)Nc1cc(C)cc(C)c1)C(C)c1cccs1 (centres undefined)	10µM*	5%	11%	22µM*	0%	18
